Several values for one entry are separate records, joined by “and”; a condition that tells them apart may be missing. Equal values may be shown once. Inconclusive results are not listed. Activity calls are given as the source filed them. The calls were made as follows: active = hit-call score of the fitted dose curve at least 0.9, where 1 is the maximum; inconclusive = response in the unintended direction; inactive = score below 0.9.

This passage reports AC50 and outcome results from PubChem BioAssay (EPA / NIEHS).

Sequence of human Tyrosine Protein Kinase Receptor Tie-2 (Tie2), TEK (gene 7010) (Q02763 whole entry, looked up): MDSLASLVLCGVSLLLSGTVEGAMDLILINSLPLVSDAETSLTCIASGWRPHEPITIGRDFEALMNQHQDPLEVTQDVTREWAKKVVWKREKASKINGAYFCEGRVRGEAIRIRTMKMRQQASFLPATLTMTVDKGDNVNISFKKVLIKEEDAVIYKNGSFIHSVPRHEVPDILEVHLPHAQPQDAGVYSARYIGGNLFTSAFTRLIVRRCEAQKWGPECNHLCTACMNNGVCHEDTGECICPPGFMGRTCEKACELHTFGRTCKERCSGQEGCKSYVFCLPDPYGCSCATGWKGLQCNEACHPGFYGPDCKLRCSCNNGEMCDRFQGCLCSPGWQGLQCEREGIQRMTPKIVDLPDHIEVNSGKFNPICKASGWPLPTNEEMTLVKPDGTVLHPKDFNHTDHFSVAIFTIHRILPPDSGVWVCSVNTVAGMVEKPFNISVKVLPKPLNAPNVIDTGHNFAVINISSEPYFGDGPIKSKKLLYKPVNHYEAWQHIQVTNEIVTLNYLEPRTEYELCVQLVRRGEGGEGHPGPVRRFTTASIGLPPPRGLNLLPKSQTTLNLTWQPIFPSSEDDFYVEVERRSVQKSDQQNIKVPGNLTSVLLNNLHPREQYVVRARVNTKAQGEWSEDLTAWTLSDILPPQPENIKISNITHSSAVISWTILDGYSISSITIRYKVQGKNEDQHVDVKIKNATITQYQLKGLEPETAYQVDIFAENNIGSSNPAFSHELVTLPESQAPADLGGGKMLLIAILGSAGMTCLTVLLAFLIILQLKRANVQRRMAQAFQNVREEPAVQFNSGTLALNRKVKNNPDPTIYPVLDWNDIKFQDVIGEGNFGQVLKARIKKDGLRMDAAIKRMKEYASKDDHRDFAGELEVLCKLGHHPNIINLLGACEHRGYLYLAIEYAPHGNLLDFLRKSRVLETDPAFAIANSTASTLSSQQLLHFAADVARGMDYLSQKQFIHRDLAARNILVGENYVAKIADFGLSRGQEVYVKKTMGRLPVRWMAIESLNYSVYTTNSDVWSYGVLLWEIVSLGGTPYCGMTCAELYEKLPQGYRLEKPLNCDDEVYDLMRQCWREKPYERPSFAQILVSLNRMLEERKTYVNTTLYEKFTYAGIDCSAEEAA

The target of one experiment is human SRC Proto-Oncogene, Non-receptor Tyrosine Kinase (SRC), SRC (gene 6714) (UniProt P12931). Kind of experiment: NVS_ENZ_hSRC: NovaScreen (NVS) Enzymatic Assay for human SRC Proto-Oncogene, Non-receptor Tyrosine Kinase (SRC) (AID 2283223). In short, it runs like this: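 Compounds passing 30% inhibition at 25 uM (duplicate) were titrated to a top concentration of 50 uM. Enzyme activity read by fluorescence with mobility-shift substrate/product separation after 1 h; DMSO baseline.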
Sequence of human SRC Proto-Oncogene, Non-receptor Tyrosine Kinase (SRC), SRC (gene 6714) (P12931 whole entry, looked up): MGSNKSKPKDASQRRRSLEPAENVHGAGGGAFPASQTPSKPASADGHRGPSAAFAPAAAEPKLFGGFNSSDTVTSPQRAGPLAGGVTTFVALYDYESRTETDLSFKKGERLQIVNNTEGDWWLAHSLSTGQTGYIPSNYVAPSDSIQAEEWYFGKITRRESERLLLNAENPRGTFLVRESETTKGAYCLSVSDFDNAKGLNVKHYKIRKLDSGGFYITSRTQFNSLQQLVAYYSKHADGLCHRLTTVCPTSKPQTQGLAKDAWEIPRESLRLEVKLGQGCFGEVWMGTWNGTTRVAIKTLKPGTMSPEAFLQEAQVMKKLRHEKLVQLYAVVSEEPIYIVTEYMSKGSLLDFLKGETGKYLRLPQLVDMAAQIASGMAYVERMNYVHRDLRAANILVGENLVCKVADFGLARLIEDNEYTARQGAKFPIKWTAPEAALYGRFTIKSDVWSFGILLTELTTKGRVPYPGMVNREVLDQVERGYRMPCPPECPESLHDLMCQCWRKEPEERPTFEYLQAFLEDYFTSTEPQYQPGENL
Usually AC50 stands for the midpoint of the concentration-response curve, whichever way the signal moves. Consider `CC[C@H](C)[C@H]1O[C@]2(C=C[C@@H]1C)C[C@@H]1C[C@@H](C/C=C(\C)[C@@H](O[C@H]3C[C@H](OC)[C@@H](O[C@H]4C[C@H](OC)[C@@H](NC)[C@H](C)O4)[C@H](C)O3)[C@@H](C)/C=C/C=C3\CO[C@@H]4[C@H](O)C(C)=C[C@@H](C(=O)O1)[C@]34O)O2`, for which the half-maximal activity concentration (AC50) is 34000 nM (active).

For `CC(C)[C@H](C(=O)O[C@H](C#N)c1cccc(Oc2ccccc2)c1)c1ccc(Cl)cc1`, the result was inactive.

Regarding `CCNc1nc(Cl)nc(NC(C)(C)C#N)n1`, the compound was classed as inactive.

Turning to `CC(C1CC1)C(O)(Cn1cncn1)c1ccc(Cl)cc1` (configuration not stated), the compound was classed as inactive.

The target in another experiment is human Tyrosine Protein Kinase Receptor Tie-2 (Tie2), TEK (gene 7010) (UniProt Q02763). Kind of experiment: NVS_ENZ_hTie2: NovaScreen (NVS) Enzymatic Assay for human Tyrosine Protein Kinase Receptor Tie-2 (Tie2) (AID 2283225). The procedure:
NVS_ENZ_hTie2 is a biochemical, single-readout assay that uses extracted gene-proteins in a cell-free assay. Measurements were taken 1 hour after chemical dosing in a 384-well plate.NVS_ENZ_hTie2 is one of one assay component(s) measured or calculated from the NVS_ENZ_hTie2 assay. It is designed to make measurements of enzyme activity, a form of enzyme reporter, as detected with fluorescence intensity signals by Fluorescence and electrophoretic mobility shift technology.Data from the assay component NVS_ENZ_hTie2 was analyzed into 1 assay endpoint. This assay endpoint, NVS_ENZ_hTie2, was analyzed in the positive analysis fitting direction relative to DMSO as the negative control and baseline of activity. Using a type of enzyme reporter, loss-of-signal activity can be used to understand changes in the enzymatic activity as they relate to the gene TEK. Furthermore, this assay endpoint can be referred to as a primary readout, because this assay has produced multiple assay endpoints where this one serves a enzymatic activity function. To generalize the intended target to other relatable targets, this assay endpoint is annotated to the kinase intended target family, where the subfamily is receptor tyrosine kinase.
Binding assays used specific radioligands (tritiated, iodinated) with non-radioactive competitive displacement ligands in agonist or antagonist protocols (as indicated) and various reference compounds and inhibitors to titrate specific binding to receptors and transporters. Most enzyme assays (CYPs, kinases, phosphatases, proteases, HDACs) used recombinant protein and specific substrates (fluorescence mostly, some colorimetric and radioactive) and inhibitors, followed by a biochemical separation of substrate and product. All assays for the biochemical HTS were initially run in duplicate at a single concentration (10 uM for CYP450 assays and 25 uM for all others). Assay-chemical combinations meeting a pre-defined threshold (e.g., 30% inhibition and other criteria defined below) were then run in singleton concentration-response format with maximum concentration of 20 uM for CYPs and 50 uM for all others. Each assay was run with positive and negative controls, and concurrent controls on every plate. The follow-up (secondary) screen tested active chemical-pairs in concentration series, as well as a few additional assays not tested in the primary screen, some selected negative inactives, and several cases re-run in the concentration series for confirmatory purposes.
As for `CN(C)[C@@H]1C(=O)C(C(N)=O)=C(O)[C@@]2(O)C(=O)C3=C(O)c4c(O)cccc4[C@@](C)(O)[C@H]3[C@H](O)[C@@H]12`, the AC50 was 7.51 µM (active) and 13.4 µM (active) and 8.19 µM (active).

Regarding `O=[N+]([O-])c1cc(C(F)(F)F)c(Cl)c([N+](=O)[O-])c1Nc1ncc(C(F)(F)F)cc1Cl`, the outcome was inactive.

`CC[C@H](C)[C@H]1O[C@]2(C=C[C@@H]1C)C[C@@H]1C[C@@H](C/C=C(\C)[C@@H](O[C@H]3C[C@H](OC)[C@@H](O[C@H]4C[C@H](OC)[C@@H](NC)[C@H](C)O4)[C@H](C)O3)[C@@H](C)/C=C/C=C3\CO[C@@H]4[C@H](O)C(C)=C[C@@H](C(=O)O1)[C@]34O)O2`: the call was inactive.

With `S=C1NCCN1`, the compound was classed as inactive.

Turning to `C=C(C)[C@H]1Cc2c(ccc3c2O[C@@H]2COc4cc(OC)c(OC)cc4[C@@H]2C3=O)O1`, the compound was classed as inactive.

The target of the next experiment is sheep Cyclooxygenase-2 (Cox2), PTGS2 (gene 443460) (UniProt P79208). As to the kind of experiment: NVS_ENZ_oCOX2: NovaScreen (NVS) Enzymatic Assay for sheep Cyclooxygenase-2 (Cox2) (AID 2283231). In short, it runs like this: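 Enzyme from ovine placenta, cell-free; colorimetric absorbance read 0.66 hour after dosing, loss of signal vs DMSO. Screened in duplicate at 25 uM, then concentration-response up to 50 uM.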
Sequence of sheep Cyclooxygenase-2 (Cox2), PTGS2 (gene 443460) (P79208 whole entry, looked up): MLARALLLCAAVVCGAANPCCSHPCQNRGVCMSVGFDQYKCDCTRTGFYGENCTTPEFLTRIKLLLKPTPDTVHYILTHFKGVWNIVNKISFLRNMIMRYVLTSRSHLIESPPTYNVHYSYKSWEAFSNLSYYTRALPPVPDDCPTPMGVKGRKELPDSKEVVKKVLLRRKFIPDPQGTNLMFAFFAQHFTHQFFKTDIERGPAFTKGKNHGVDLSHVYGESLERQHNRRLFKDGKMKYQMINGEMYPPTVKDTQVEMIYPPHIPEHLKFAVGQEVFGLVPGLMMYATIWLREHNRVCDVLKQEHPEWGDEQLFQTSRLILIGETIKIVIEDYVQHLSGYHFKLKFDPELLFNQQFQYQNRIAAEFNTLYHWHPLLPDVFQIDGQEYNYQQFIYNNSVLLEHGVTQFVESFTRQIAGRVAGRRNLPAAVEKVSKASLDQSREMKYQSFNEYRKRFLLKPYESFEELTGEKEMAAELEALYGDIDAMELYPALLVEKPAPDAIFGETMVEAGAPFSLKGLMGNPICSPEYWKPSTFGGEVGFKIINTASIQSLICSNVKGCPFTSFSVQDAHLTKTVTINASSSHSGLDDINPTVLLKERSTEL
`CN(C)[C@@H]1C(=O)C(C(N)=O)=C(O)[C@@]2(O)C(=O)C3=C(O)c4c(O)cccc4[C@@](C)(O)[C@H]3[C@H](O)[C@@H]12`: the concentration at half-maximal activity (AC50) is 1890 nM (active).

In the case of `FC(F)C(F)(F)OCC(Cn1cncn1)c1ccc(Cl)cc1Cl` (configuration not stated), the concentration at half-maximal activity (AC50) is 670 nM (active).

On to `CC[C@H](C)[C@H]1O[C@]2(C=C[C@@H]1C)C[C@@H]1C[C@@H](C/C=C(\C)[C@@H](O[C@H]3C[C@H](OC)[C@@H](O[C@H]4C[C@H](OC)[C@@H](NC)[C@H](C)O4)[C@H](C)O3)[C@@H](C)/C=C/C=C3\CO[C@@H]4[C@H](O)C(C)=C[C@@H](C(=O)O1)[C@]34O)O2`, for which the concentration at half-maximal activity (AC50) is 39.6 nM (active).
